The list is not random: actives were taken first. Their share in the collection is about 6.6%.
NR3A LBD binder: modulators (binders) of human NR3A ligand-binding domain; NR3A LBD differential scanning fluorimetry, Tm shift; 0% = protein alone, 100% = glycine-bound protein; Tm shift relative to glycine control, % at 25 µM; actives 2.5% (n = 340,000);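 active = melting temperature shift of at least 10% of the positive control shift, at one fixed dose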
CSC inhib: cancer stem cell inhibition | cancer stem cell-like cells viability, luminescence | inhibition, % at 7.5 µM | actives 1.1% (n = 300,000) | AID 2717; in the data active = inhibition above about 75%; tested in HMLE shEcad cells
MPTP inh: permeability transition pore inhibition. inhibition, % at 10 µM. isolated mouse mitochondria, Ca2+ swelling absorbance, 30 min. actives 1.4% (n = 360,000);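 active = inhibition of 50% or more, scaled per plate between neutral and stimulator controls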;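 also: 0% = DMSO wells given calcium and 100% = 1 mM EGTA wells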
Mdm2 MdmX PPI: human Mdm2/MdmX binding inhibition; O15151+Q00987; SaOS-2 split-luciferase Mdm2/MdmX complementation, luminescence; inhibition, % at 8 µM; actives 3% (n = 330,000); AID 485346;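 active = inhibition of at least 50% at 8 µM in the primary screen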
Target sequence (O15151 whole entry, looked up): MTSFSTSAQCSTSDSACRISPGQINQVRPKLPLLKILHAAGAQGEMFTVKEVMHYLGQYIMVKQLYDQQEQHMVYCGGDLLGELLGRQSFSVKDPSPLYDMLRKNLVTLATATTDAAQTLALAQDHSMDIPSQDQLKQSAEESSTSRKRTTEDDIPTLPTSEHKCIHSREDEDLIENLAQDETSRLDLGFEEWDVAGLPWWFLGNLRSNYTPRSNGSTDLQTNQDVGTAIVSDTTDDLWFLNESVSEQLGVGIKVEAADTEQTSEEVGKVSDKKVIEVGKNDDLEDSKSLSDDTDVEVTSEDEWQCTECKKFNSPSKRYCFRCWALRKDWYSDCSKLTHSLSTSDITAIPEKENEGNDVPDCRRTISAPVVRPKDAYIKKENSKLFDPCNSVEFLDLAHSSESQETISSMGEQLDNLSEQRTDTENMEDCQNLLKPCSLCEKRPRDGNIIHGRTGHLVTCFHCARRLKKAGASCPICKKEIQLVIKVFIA
Target sequence (Q00987 whole entry, looked up): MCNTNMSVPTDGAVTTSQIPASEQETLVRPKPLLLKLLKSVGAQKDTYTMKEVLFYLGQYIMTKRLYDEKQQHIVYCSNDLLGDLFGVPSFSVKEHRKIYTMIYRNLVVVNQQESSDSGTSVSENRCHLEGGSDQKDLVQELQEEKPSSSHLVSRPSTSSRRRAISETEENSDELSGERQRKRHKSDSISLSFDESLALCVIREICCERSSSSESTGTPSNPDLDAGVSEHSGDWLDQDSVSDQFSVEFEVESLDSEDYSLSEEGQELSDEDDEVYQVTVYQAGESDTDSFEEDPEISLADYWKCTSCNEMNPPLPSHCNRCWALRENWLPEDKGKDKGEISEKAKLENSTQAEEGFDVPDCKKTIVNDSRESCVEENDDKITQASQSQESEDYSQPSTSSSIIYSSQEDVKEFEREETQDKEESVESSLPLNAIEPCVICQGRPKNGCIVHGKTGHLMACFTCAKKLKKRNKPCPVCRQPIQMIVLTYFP
Gli-Sufu block: antagonists of Gli-Sufu signaling; Sufu-KO-LIGHT fibroblasts, Gli luciferase reporter luminescence; inhibition, % at 5 µM; actives 0.74% (n = 340,000);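 active = inhibition above about 55%, limit read from the data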;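 also: 0% = DMSO-treated cells and 100% = wells with medium but no cells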
Beta cell apopt: beta cell apoptosis inhibition. INS-1E cytokine-induced death, ATP luminescence, 48 h; percent of positive-control rescue, neutral wells zero. protection from apoptosis, % (no concentration beside the values). actives 0.8% (n = 300,000). AID 435005;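 active = Every replicate reaches about 75%, or at least half do and their mean reaches it too, limit read from the data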;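 also: 0% = cytokine-treated negative control wells and 100% = positive control rescue; higher means more ATP so stronger rescue from cytokine killing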
Numbers without * were called inactive; x = not tested or not shown.

SMILES | NR3A LBD binder | CSC inhib | MPTP inh | Mdm2 MdmX PPI | Gli-Sufu block | Beta cell apopt
CC(=O)Nc1nc2ccc(NC(=O)c3ccco3)cc2s1 | -8 | 6 | 1 | -14 | -41 | 1
CN(C)S(=O)(=O)c1ccc(NC(=O)c2cc3ccccc3o2)cc1 | 31* | 1 | 0 | -13 | -31 | 3
O=C(NCc1ccccc1)C(c1ccc(-c2ccccc2)cc1)n1c(=O)c(-c2cc3ccccc3[nH]2)nc2ccccc21 (stereo unspecified) | x | x | 2 | x | x | x
O=C(Nc1ccc(S(=O)(=O)N2CCOCC2)cc1)c1ccc([N+](=O)[O-])cc1Cl | 1 | -5 | 1 | 20 | 4 | 4
O=C(CCN1C(=O)/C(=C/c2ccccc2Cl)SC1=S)N1CCOCC1 | 1 | 9 | -1 | 45 | -13 | x
Cc1cc(=O)oc2cc(NC(=O)c3cc4ccccc4o3)ccc12 | x | -4 | x | 16 | x | 4
COc1ccc(-c2cc3c(=O)n(CC(=O)Nc4cccc(Cl)c4)ncn3n2)cc1 | -2 | 6 | 6 | 0 | -10 | 3
CN1/C(=C\C(=O)C[n+]2ccc(C(=O)c3ccccc3)cc2)C(C)(C)c2ccccc21 | -1 | 4 | 5 | 15 | 3 | 103*
COCCSc1nnc(NC(=O)COc2ccc3c(c2)OCO3)s1 | 0 | 1 | -2 | 7 | -25 | -2
CCCCNC(=O)C1(C)CCCCN1C(=O)c1ccc2c(c1)CCO2 (stereo unspecified) | x | x | 0 | x | x | x
O=C(CNC(=O)Cc1cccc2ccccc12)NCc1ccc(F)cc1 | -2 | 11 | 1 | -10 | -12 | -5
CSCCC(NC(=O)c1ccccc1)C(=O)N1CC=C(c2ccccc2)CC1 (stereo unspecified) | 0 | 16 | -1 | 16 | 15 | 5
CNC(=S)SCCOc1ccccc1C | 15* | x | 2 | 0 | -1 | x
O=C(NC(c1ccc(Cl)cc1)c1cc(Cl)c2cccnc2c1O)c1cccnc1 (stereo unspecified) | -7 | 113* | -1 | x | 18 | 96*
O=C(COC(=O)c1cn(-c2ccccc2)nc1-c1ccccc1)c1cccc([N+](=O)[O-])c1 | -11 | 42 | 4 | 0 | -1 | 102*
CCOC(=O)N1CCN(C(=O)CNC(=O)c2ccc(Br)o2)CC1 | -1 | -1 | -1 | -10 | 4 | 1
CC1CCC(NC(=O)C2CCC(CNS(=O)(=O)c3ccccc3)CC2)CC1 (stereo unspecified) | 2 | 1 | 0 | 14 | 18 | 2
Cc1cc2c(cc1C)N[C@]1(C[C@H]3CCCC(=O)N4CC[C@@H](C1)[C@@H]34)C(=NC(C)(C)CC(C)(C)C)N2 | -10 | x | 0 | x | 7 | x
Cc1[nH]nc(SCC(=O)N2CCC(C)CC2)c1[N+](=O)[O-] | -2 | -8 | 0 | 8 | -7 | -8
Cc1cc(C(=O)NC(C)CCc2ccccc2)ccc1[N+](=O)[O-] (stereo unspecified) | 2 | -15 | 1 | 13 | 3 | 5
CC(=O)Nc1cccc(OCc2ccc(S(=O)(=O)Cc3ccccc3)cc2)c1 | -4 | -5 | 7 | -38 | -20 | 2
CCCOc1cccc(-c2nn(-c3ccccc3)cc2/C=C(\C#N)C(=O)NCCCn2ccnc2)c1 | 11* | 8 | 0 | 13 | -6 | -4
CCOC(=O)c1cccc(N2C(=O)Nc3ccccc3N2O)c1 | 18* | -1 | 0 | 6 | -2 | -1
Cc1sc2nc3n(c(=O)c2c1C)CCCS3 | 18* | -9 | 3 | 17 | -3 | -5
COc1ccccc1/C=C/C=N/n1c(C2CCCCC2)n[nH]c1=S | 13* | 1 | 4 | 17 | 0 | -3
SMILES | NR3A LBD binder | CSC inhib | MPTP inh | Mdm2 MdmX PPI | Gli-Sufu block | Beta cell apopt
O=C(OCn1ncc(Cl)c(Cl)c1=O)c1ccccc1Cl | 0 | -50 | -3 | x | 4 | 101*
O=Cc1sc(Nc2ccccc2)nc1Cl | -2 | 7 | -1 | -7 | -9 | 4
O=C(NNC(=O)c1ccc(Cn2cccn2)o1)NC12CC3CC(CC(C3)C1)C2 | 1 | x | 1 | 17 | 2 | 1
COc1ccc(-c2cc(=O)c3c(O)c(OC)c(O)cc3o2)cc1 | 12* | -3 | -2 | -99 | -47 | x
COc1ccccc1C(CNC(=O)CNC(=O)c1ccccc1Cl)N1CCCC1 (stereo unspecified) | -2 | -9 | -2 | 14 | 12 | -2
COc1cc(/C=N/NC(=O)c2[nH]nc3c2CCc2ccccc2-3)ccc1O | 29* | 51 | 3 | 11 | -2 | 25

Compound activity: PubChem, several laboratories
